# ST2 IL33 inh: inhibitors of human ST2 (IL1RL1) binding to IL-33. inhibition, % for hits at 17 µM. Q01638. actives 2.3% (n = 78,000). AlphaLISA ST2-Fc/biotin-IL-33 interaction, 1 h; in the data active means inhibition above about 30%
# Target sequence (Q01638 whole entry, looked up): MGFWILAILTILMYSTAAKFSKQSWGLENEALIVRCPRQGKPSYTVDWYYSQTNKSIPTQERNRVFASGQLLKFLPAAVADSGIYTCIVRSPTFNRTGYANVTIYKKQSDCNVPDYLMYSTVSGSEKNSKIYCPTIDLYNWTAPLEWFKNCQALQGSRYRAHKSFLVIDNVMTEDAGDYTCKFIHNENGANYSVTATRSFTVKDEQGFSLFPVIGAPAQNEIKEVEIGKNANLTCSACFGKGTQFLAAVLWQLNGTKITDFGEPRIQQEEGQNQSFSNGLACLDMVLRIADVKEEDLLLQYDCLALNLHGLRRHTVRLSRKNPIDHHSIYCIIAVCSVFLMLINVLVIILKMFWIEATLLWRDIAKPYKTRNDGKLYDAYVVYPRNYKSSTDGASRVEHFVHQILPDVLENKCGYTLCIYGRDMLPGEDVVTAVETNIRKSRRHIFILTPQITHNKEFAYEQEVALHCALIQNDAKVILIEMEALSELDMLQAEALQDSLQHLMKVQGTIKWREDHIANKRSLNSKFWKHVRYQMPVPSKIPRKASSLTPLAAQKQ
# * hit, by the source's call; i = inactive. Shown is part of a subset that was picked to be rich in hits.
SMILES,ST2 IL33 inh
Oc1ccc(/C=C/c2ccc(/C=C/c3ccc(O)cc3)c(Br)c2)cc1,i
Cc1ccc(S(=O)(=O)N=C(Nc2ccccn2)c2ccccc2)cc1,i
COc1ccc(CC2CN(C(=O)c3c(C)cc(C)[nH]c3=O)CCO2)cc1 (stereo not given),i
O=C(Cc1ccc(F)cc1)Nc1c(C(=O)Nc2cccc(F)c2)oc2ccccc12,93.0%*
COCC1CCCN(Cc2ccc3c(c2)CN(Cc2cccn2-c2cccnc2)CCO3)C1 (stereo not given),i
COc1ccc(-n2nc(C(=O)N3CCCCC3C)c3c4ccccc4n(C)c3c2=O)cc1Cl (stereo not given),97.0%*
COc1ccc2nc(N3CCC(C(=O)N4CCCC4)CC3)sc2c1,i
CCc1ccc(OCCCN2CCNCC2)cc1,i
C[C@@H]1O[C@@H](O[C@@H]2[C@@H](O)[C@H](C)O[C@@H](OCC3OC(Oc4c(-c5ccc(O)c(O)c5)oc5cc(O)cc(O)c5c4=O)C(O)C(O)C3O)[C@@H]2O)[C@H](O)[C@H](O)[C@H]1O (stereo not given in full),i
COc1ccc(-n2c(C)c([N+](=O)[O-])c3ccc(O)cc32)cc1,i
CCC(C)Nc1ncnc2sc(C)c(S(=O)(=O)N3CCC(C)CC3)c12 (stereo not given),i
CCOc1ccccc1/C=C1/SC(=O)NC1=O,i
COc1cc(-c2cc(Cl)c3c(c2)CC(CN)O3)nc(N)n1 (stereo not given),i
COCCCNC(=O)CSc1nc2ccccc2c2nc3ccccc3n12,i
CC(C)Oc1ccc(C(O)=C2C(=O)C(=O)N(c3ccccn3)C2c2cccs2)cc1 (stereo not given),i
O=S(=O)(c1ccc(-c2csc(=Nc3ccc(Cl)cc3)n2CCCO)cc1)N1CCCC1,40.0%*
COc1ccc(-c2csc(/C(C#N)=C/c3cccc(F)c3)n2)cc1,43.0%*
CC(C)Oc1ccc(C(=O)N2CCC(C(Cc3ccc(F)cc3F)N(C)C(=O)C3CC3)CC2)cc1 (stereo not given),i
CCOc1ccc2nc(N3CCCC(N4CCN(c5nonc5C)CC4)CC3)nc(C)c2c1 (stereo not given),i
O=C(CCCn1c(=O)c2sccc2n(Cc2ccc(Cl)cc2)c1=O)NCc1ccco1,i
CC(C)c1ccc(S(=O)(=O)NCC(=O)O)cc1,i
O=C(COCc1ccccc1)NCc1cnn2ccccc12,i
O=C(CS(=O)(=O)c1cn(Cc2ccccc2Cl)c2ccccc12)NC1CCCCC1,32.0%*
CNc1ncc(CN(C)c2nc(-c3cccnc3)nc3c2cnn3C)cn1,46.0%*
CC(C)c1ccc(S(=O)(=O)NC(C)(C)C)cc1,i
SMILES,ST2 IL33 inh
O=C(Nc1ccccc1I)c1ccc(Cl)cc1[N+](=O)[O-],30.0%*
O=c1c(-c2ccc3c(c2)OCCCO3)coc2cc(O)cc(O)c12,i
O=C(C1CC1)N1CCc2cc(S(=O)(=O)NCc3ccc(F)cc3)ccc21,i
COc1ccc(CCNC(=O)C2(C)CCC(=O)N2Cc2cccs2)cc1OC (stereo not given),i
Cc1ccc(NC(=O)c2cc3c(=O)n4cccc(C)c4nc3n2C)cc1C,i
CC1=C(C(N)=O)C(c2ccc([N+](=O)[O-])cc2)n2nc(SCc3ccccc3F)nc2N1 (stereo not given),i
CCOc1ccc(S(=O)(=O)N=C2C=C(Nc3cccc(C)c3)C(=O)c3ccccc32)cc1,90.0%*
Cc1ccc(C(=O)Nc2ccc(NC(=O)CCN3CCCO3)cc2)o1,i
O=C1NC(=O)c2cc(N=Cc3ccc(Cl)cc3Cl)ccc21,70.0%*
Cc1ccc(S(=O)(=O)N2CCCCC2)cc1C(=O)NC1CCCCC1,i
Nc1nonc1-c1noc(Cn2nnc3ccccc32)n1,i
CCOc1ccc2nc(NC(=O)C3Cc4ccccc4O3)sc2c1 (stereo not given),i
Cc1cc2nc(Cc3cccc(F)c3)c(=O)n(C)c2cc1C,i
O=[N+]([O-])c1cccnc1NCc1ccccc1,39.0%*
C=CCc1ccccc1OCCN(C)C(=O)c1c[nH]c2c(C)cccc2c1=O,i
COc1ccc(NC(=O)CN2C(=O)C(=O)c3ccccc32)c(OC)c1,i
Cc1ccc(CNc2nc3ccccc3n2CCN(C)C)o1,i
O=C(Nc1ccc(F)c(Cl)c1)c1cc2c(=O)n3ccccc3nc2s1,i
CCOC(=O)C1C(=O)C=C(c2ccc(OC)c(OC)c2)CC1c1cccs1 (stereo not given),i
COc1cccc2cc(C(=O)NC(C)=O)c(=Nc3cccc(F)c3)oc12,i
O=C(O)c1ccc2c(c1)C1C=CCC1C(c1ccc(Br)cc1)N2 (stereo not given),i
CN(C)c1ccc(C(O)(c2ccc(N(C)C)cc2)c2ccc(N(C)C)cc2)cc1,97.0%*
Cc1cc(N2CCCCC2)nc2ccc(NC(=O)CCC(=O)N3CCC(C(N)=O)CC3)cc12,i
CNC(=O)c1ccc(CN2CCCC(Nc3ccc(F)cc3)C2)o1 (stereo not given),36.0%*
COc1ccc2cc3cc(C(=O)Nc4ccc(F)cc4F)oc3nc2c1,i
SMILES,ST2 IL33 inh
CCCSc1nc2nc3c(cc2c(=O)n1-c1ccc(OC)cc1)COC(C)(C)C3,44.0%*
CCN(Cc1ccccc1)Cc1ccc(N(C)C)cc1,36.0%*
COc1ccc(N=Cc2c(Nc3ccccc3)nc3c(C)cccn3c2=O)cc1,i
CCc1nnc(NC(=O)COc2ccc(C)cc2C)s1,i
CCOC(=O)c1sc(=NC(=O)c2ccc(OCC)cc2)n(C)c1C,i
Brc1ccc(C2=CSC3=NCCN23)cc1,i
COc1cccc(C2C(C(=O)c3cc4ccccc4o3)=C(O)C(=O)N2CCCN2CCOCC2)c1 (stereo not given),i
CCCNS(=O)(=O)c1ccc(OC)c(OC)c1,i
